# Assay results published in PubChem BioAssay (NCATS).
# Inconclusive results are not listed. A number with no mark means an inactive call. Unless noted, the call rests on the fitted dose curve; in most records, active means well fitted activation curve with a large enough effect; inconclusive means small, poorly fitted or top-dose-only effect; inactive means flat fitted curve, though single readings scatter.
# System: not listed separately
# Assay: Validation screen for small molecules that induce DNA re-replication in SW480 colon adenocarcinoma cells (AID 504364); further: 0% is about no effect
# Conditions: DNA re-replication phenotype (high-content imaging); series mostly up to 46.1 µM; activity (re-replication induction): at the top concentration
# In short: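 250 cells/well; compound pinned in; 48 hr, 37 C, 5% CO2; Hoechst added, 40 min; nuclear fluorescence imaged, 405 ex / 500-530 em; re-replication scored as increase in high-intensity nuclei.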
row,SMILES,activity (re-replication induction) [%]
1,COc1cc2c(cc1OC)-c1cc(=Nc3c(C)cc(C)cc3C)n(C)c(=O)n1CC2,2.52
2,COCCc1ccc(OCC(O)CNC(C)C)cc1 (centres undefined),1.41
3,NC(=O)N1c2ccccc2C=Cc2ccccc21,-0.351
4,CCCCCN(CCCCC)C(=O)C(CCC(=O)O)NC(=O)c1ccc(Cl)c(Cl)c1 (centres undefined),-9.86
5,NC(N)=NC(=O)Cc1c(Cl)cccc1Cl,-1.04
6,CN(C)CC[C@@H](c1ccc(Br)cc1)c1ccccn1,-2.5
7,CNCCC(Oc1ccccc1OC)c1ccccc1 (centres undefined),0.127
8,C[N+](C)(C)CCOC(=O)CCC(=O)OCC[N+](C)(C)C,1.55
9,NC(N)=N/N=C/c1c(Cl)cccc1Cl,-1.25
10,O=C1NCN(c2ccccc2)C12CCN(CCCC(c1ccc(F)cc1)c1ccc(F)cc1)CC2,0.0329
11,C[N+](C)(C)CCCCCCCCCC[N+](C)(C)C,3.8
12,COc1ccc(CN(CCN(C)C)c2ccccn2)cc1,10.7
13,CC[N+](C)(C)c1cccc(O)c1,-11.1
14,c1cnc(N2CCN(Cc3ccc4c(c3)OCO4)CC2)nc1,3.97
15,CC1=C(C)C(=O)C(CCCCC#CCCCC#CCO)=C(C)C1=O,11.3
16,CCN1CCc2nc(N)oc2CC1,-5.37
17,O=C(O)CN(CCN(CC(=O)O)CC(=O)O)CCN(CC(=O)O)CC(=O)O,6.11
18,CC(C)COCC(CN(Cc1ccccc1)c1ccccc1)N1CCCC1 (centres undefined),-4.1

row,SMILES,activity (re-replication induction) [%]
1,CCCCNc1c(C(=O)OCC)c(C)nc2c1cnn2CC,-14.3
2,CC(C)NNC(=O)c1ccncc1,4.19
3,O=C(CCCN1CCC(O)(c2cccc(C(F)(F)F)c2)CC1)c1ccc(F)cc1,28.6
4,CC1=NS(=O)(=O)c2cc(Cl)ccc2N1,4.3
5,Cc1nc2c([nH]1)c(=O)n(C)c(=O)n2Cc1ccco1,-3.91
6,COC(=O)[C@@H](N)Cc1ccc(O)c(O)c1,-3.54
7,C[C@]12C=CC(=O)C=C1CC[C@H]1[C@@H]3C[C@@H](O)[C@](O)(C(=O)CO)[C@@]3(C)C[C@H](O)[C@@]12F,-4.66
8,Nc1c2c(nc3ccccc13)CCCC2O (centres undefined),-2.52
9,CN(C(=O)CCCOc1ccc2[nH]c(=O)ccc2c1)C1CCCCC1,-3.46
10,CCOC(=O)C1=C(C)NC(C)=C(C(=O)OC)C1c1cccc(Cl)c1Cl (centres undefined),6.17
11,CC(=O)Nc1nnc(S(N)(=O)=O)s1,-22.5
12,CC(N=C(NC#N)Nc1ccncc1)C(C)(C)C (centres undefined),-8.05
13,c1ccc2c(c1)CCCC2C1=NCCN1 (centres undefined),-14.6
14,CC(=O)OC(C)C[N+](C)(C)C (centres undefined),9.33
15,Cc1ccc(=O)n(-c2ccccc2)c1,-8.2
16,OC(CCN1CCCCC1)(c1ccccc1)C1CCCCC1 (centres undefined),3.61
17,Cc1nc2sccn2c(=O)c1CCN1CCC(=C(c2ccc(F)cc2)c2ccc(F)cc2)CC1,-0.42
18,CCN(CC)CCNC(=O)c1cc(S(C)(=O)=O)ccc1OC,-8.07

# Biological target: Peptidyl-prolyl cis-trans isomerase NIMA-interacting 1 (Homo sapiens) (UniProt Q13526)
# Sequence (Q13526 whole entry, looked up): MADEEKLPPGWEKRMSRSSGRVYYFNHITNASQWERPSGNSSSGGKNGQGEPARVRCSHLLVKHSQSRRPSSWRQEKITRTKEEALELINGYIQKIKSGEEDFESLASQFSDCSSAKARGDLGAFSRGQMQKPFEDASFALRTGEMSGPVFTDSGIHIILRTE
# Assay: qHTS Validation Assay to Find Inhibitors of Pin1 (AID 504536; active means well fitted inhibition curve with a large enough effect in the polarisation, with a control signal flat, not every such curve was filed as active; the % refers to the polarisation;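 further: 0% = full Pin1 enzyme wells and -100% = no-enzyme wells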)
# Conditions: Pin1 fluorescence polarization peptide binding assay; series mostly up to 57.5 µM; activity, negative = inhibition: at the top concentration
# In short: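 Fluorescence polarization competition: compounds (titration) displace HiFluor-488-labeled Pin1-1b peptide from Pin1 (0.3 uM final) in pH 7.5 HEPES buffer with DTT, 10 min at room temperature; %Activity normalized to no-enzyme wells, curves fitted.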
row,SMILES,"activity, negative = inhibition [%]"
1,COCCc1ccc(OCC(O)CNC(C)C)cc1 (centres undefined),-14
2,NC(=O)N1c2ccccc2C=Cc2ccccc21,-4.01
3,CCCCCN(CCCCC)C(=O)C(CCC(=O)O)NC(=O)c1ccc(Cl)c(Cl)c1 (centres undefined),-0.826
4,NC(N)=NC(=O)Cc1c(Cl)cccc1Cl,2.72
5,CN(C)CC[C@@H](c1ccc(Br)cc1)c1ccccn1,5.61
6,CNCCC(Oc1ccccc1OC)c1ccccc1 (centres undefined),1.52
7,C[N+](C)(C)CCOC(=O)CCC(=O)OCC[N+](C)(C)C,0.0456
8,NC(N)=N/N=C/c1c(Cl)cccc1Cl,3.63
9,O=C1NCN(c2ccccc2)C12CCN(CCCC(c1ccc(F)cc1)c1ccc(F)cc1)CC2,-6.39
10,C[N+](C)(C)CCCCCCCCCC[N+](C)(C)C,-2.59
11,COc1ccc(CN(CCN(C)C)c2ccccn2)cc1,-11.5
12,CC[N+](C)(C)c1cccc(O)c1,5
13,CC1=C(C)C(=O)C(CCCCC#CCCCC#CCO)=C(C)C1=O,-1.12
14,CCN1CCc2nc(N)oc2CC1,-0.692
15,O=C(O)CN(CCN(CC(=O)O)CC(=O)O)CCN(CC(=O)O)CC(=O)O,-24.2
16,CC(C)COCC(CN(Cc1ccccc1)c1ccccc1)N1CCCC1 (centres undefined),2.09
17,CCCCNc1c(C(=O)OCC)c(C)nc2c1cnn2CC,0.0925

row,SMILES,"activity, negative = inhibition [%]"
1,CC(C)NNC(=O)c1ccncc1,-27.1
2,O=C(CCCN1CCC(O)(c2cccc(C(F)(F)F)c2)CC1)c1ccc(F)cc1,0.206
3,CC1=NS(=O)(=O)c2cc(Cl)ccc2N1,21.3
4,Cc1nc2c([nH]1)c(=O)n(C)c(=O)n2Cc1ccco1,-0.462
5,C[C@]12C=CC(=O)C=C1CC[C@H]1[C@@H]3C[C@@H](O)[C@](O)(C(=O)CO)[C@@]3(C)C[C@H](O)[C@@]12F,-0.824
6,Nc1c2c(nc3ccccc13)CCCC2O (centres undefined),-1.08
7,CN(C(=O)CCCOc1ccc2[nH]c(=O)ccc2c1)C1CCCCC1,0.675
8,CCOC(=O)C1=C(C)NC(C)=C(C(=O)OC)C1c1cccc(Cl)c1Cl (centres undefined),-3.35
9,CC(=O)Nc1nnc(S(N)(=O)=O)s1,9.35
10,CC(N=C(NC#N)Nc1ccncc1)C(C)(C)C (centres undefined),8.54
11,c1ccc2c(c1)CCCC2C1=NCCN1 (centres undefined),-0.114
12,CC(=O)OC(C)C[N+](C)(C)C (centres undefined),-3.4
13,Cc1ccc(=O)n(-c2ccccc2)c1,0.423
14,OC(CCN1CCCCC1)(c1ccccc1)C1CCCCC1 (centres undefined),-11.9
15,Cc1nc2sccn2c(=O)c1CCN1CCC(=C(c2ccc(F)cc2)c2ccc(F)cc2)CC1,-8.67
16,CCN(CC)CCNC(=O)c1cc(S(C)(=O)=O)ccc1OC,1.64
